According to PubChem BioAssay AID2315 (National Center for Advancing Translational Sciences (NCATS), 2010):
In all, about 290,000 compounds went through this assay and about 27,000 (9.3%) were called active. For the sample, actives were picked, then their nearest neighbours and some compounds at random. A number with no mark means an inactive call. Cut-off read from the data, not from the text of the source: active = inhibition mostly above about 28% (no sharp cut-off); inactive = mostly below about 43%.

Test: A qHTS for Small Molecule Inhibitors of Shiga Toxin; note: 0% is about no effect
Details: Vero cells, Shiga toxin protein synthesis inhibition reporter; at 38.7 µM, stronger effect = higher value
Compound CC(=O)N1CCSc2ccc(S(=O)(=O)N3CCC(C)CC3)cc21 has an inhibition of -12.1%. Work on CN(Cc1ccco1)S(=O)(=O)c1nnc(NC(=O)c2ccccc2)s1 yielded an inhibition of 38.9%. O=C1/C(=C/c2cccs2)SC(=S)N1C1CCS(=O)(=O)C1 (centres undefined) gave an inhibition of -16.1%. For COc1cc(C(=O)NCCOC(=O)c2cccc(N(C)C)c2)cc(OC)c1OC, the inhibition was -2.34%. For Nc1nnc(SCn2nnc3ccccc3c2=O)s1, the inhibition was 46.5% (active). CC(C)C(=O)Nc1nnc(SCC(=O)N2C(C)CCCC2C)s1 (centres undefined) gave an inhibition of -4.35%. With COCC1CCCN(Cc2nc(-c3ccc4c(c3)OCO4)no2)C1 (centres undefined) the inhibition was 53.7% (active). Cc1ccc(/C=C2\SC(=S)N(CCC(=O)Nc3ccc(O)cc3)C2=O)cc1 gave an inhibition of 0.715%. O=C(CCC(=O)c1cccs1)NC1CCCCCC1 gave an inhibition of 29.7%. In the case of CCOc1ccc(C(=O)Nc2cccc(-c3ccc4nncn4n3)c2)cc1, the inhibition is reported as 35.1%. In the case of COc1ccc2oc(-c3cccc(NC(=O)CSc4ccc(Cl)cc4)c3)nc2c1, the inhibition is reported as 13.6%. With Clc1cccc(-c2nc3nc4ccccc4nc3n2Cc2ccco2)c1 the inhibition was 75.4% (active). COc1ccc(Nc2ncnc3ccc(OC)cc23)cc1 gave an inhibition of -8.31%. Work on CCCn1c(C(O)c2ccc(OCC)cc2)nc2ccccc21 (centres undefined) yielded an inhibition of -6.45%. In the case of CC1CCN(S(=O)(=O)c2ccc(NC(=O)C3CC(=O)N(c4ccccc4)C3)cc2)CC1 (centres undefined), the inhibition is reported as -4.69%. In the case of Cc1noc(C)c1-c1ccc2ncnc(NC(C)c3ccco3)c2c1 (centres undefined), the inhibition is reported as 30.2%. Cc1c(S(=O)(=O)NC(C)c2ccccc2)c(=O)n(C)c(=O)n1C (centres undefined) showed an inhibition of -36.1%. Compound COC(=O)c1c(NC(=O)C(=O)N2CCCCC2)sc2c1CC(C)(C)OC2 has an inhibition of -9.37%. CCOc1ccc(NC(=S)N2CCCCCC2)cc1 gave an inhibition of 29.7%. Compound COC1=C/C(=C/c2c(N)n3nc(CC(=O)N4CCOCC4)sc3nc2=O)C=CC1=O has an inhibition of -2.63%. With Cc1nn(-c2ccccc2)c(C)c1C(=O)OCC(=O)NC(=O)NC1CCCCC1 the inhibition was -5.78%. Compound CCCn1nnc(NC(=O)COc2ccc(CC)cc2)n1 has an inhibition of 3.59%. For CC(C)(C)c1ccc(SCCc2ccncc2)cc1, the inhibition was 69.1% (active). With Cc1ccc(-c2cc(C(=O)N/N=C/C=C/c3ccco3)c3ccccc3n2)cc1C the inhibition was 92.8%. With CCC(=O)c1cc2c(cc1NC(=O)c1cccs1)OCCO2 the inhibition was -21.9%. Cc1ccccc1CNC(=O)CCC(=O)N1Cc2ccccc2Oc2ncccc21 gave an inhibition of 13.6%. CCN1CCN(C(=O)C2CCCN(S(=O)(=O)c3ccc(OC)c(OC)c3)C2)CC1 (centres undefined) gave an inhibition of 11.9%. Compound CC(NCC(=O)Nc1cc(Cl)cc(Cl)c1)c1ccccc1 (centres undefined) has an inhibition of -4.69%. For COc1ccc(C2=NN(C(=O)c3cccnc3)C(c3ccccc3)C2)cc1 (centres undefined), the inhibition was -14.3%. Work on CCn1c(SCC(=O)Nc2ccc(S(=O)(=O)Nc3onc(C)c3C)cc2)nnc1-c1ccccc1 yielded an inhibition of -13.6%. Compound Cc1ccc(C(=O)Cn2cccn2)cc1 has an inhibition of 5.48%. For S=C(c1ccc(-c2ccccc2)o1)N1CCCCC1, the inhibition was 98.2% (active). Work on O=C(O)CSCc1nc2ccccc2s1 yielded an inhibition of 49.5%. COc1ccc(C2(O)C(=O)Nc3ccccc32)cc1 (centres undefined) showed an inhibition of -10.8%. With O=C(Nc1ccn(Cc2ccccc2)n1)c1cccc(F)c1 the inhibition was 63.4% (active). Work on CCn1c(Cc2ccc(OC)cc2)nnc1SCC(=O)Nc1ccc(N2CCOCC2)cc1 yielded an inhibition of 1.72%. Work on CC(OC(=O)c1ccccc1N1C(=O)C2C3CCC(C3)C2C1=O)C(=O)c1ccccc1 (centres undefined) yielded an inhibition of 5.16%. For Cc1cccc(N(C(=O)c2csnn2)C(C(=O)NCc2ccccc2)c2ccncc2)c1 (centres undefined), the inhibition was -9.04%. For CNC(=O)c1ccc2nc(NC(C)=O)sc2c1, the inhibition was 45.1% (active). Work on COc1ccc(-c2noc(CNC(=O)C(C)Oc3ccccc3)n2)cc1 (centres undefined) yielded an inhibition of 11.6%. Work on CSc1ncccc1C(=O)NC1CCCCCC1 yielded an inhibition of 27.5%. CN1CCN(Cc2c(C(=O)N3CCc4ccccc4C3)nc3ccc(Cl)cn23)CC1 gave an inhibition of -6.16%. Cc1cc(-c2ccc(C)c(S(=O)(=O)Nc3ccc(S(N)(=O)=O)cc3)c2)on1 gave an inhibition of 29.3%. With O=C(c1cc(-c2cccc(O)c2)on1)N1CCc2ccccc2C1 the inhibition was 35.6% (active). Compound O=C(c1ccccc1)N1N=C(c2ccccc2O)CC1c1ccc(Br)cc1 (centres undefined) has an inhibition of 10.4%. Work on CCCC(=O)N=c1sc2cccc(F)c2n1C yielded an inhibition of -7.62%. For COc1ccc(S(=O)(=O)N(CC(=O)N/N=C/c2ccc(C(=O)O)cc2)Cc2ccccc2)cc1OC, the inhibition was 1.95%. CC(C)(O)C#Cc1ccc(CN2CCC(CO)(CCc3ccccc3)CC2)cc1 showed an inhibition of -5.12%. With O=C(NCc1cccc(C(F)(F)F)c1)c1cccc(S(=O)(=O)N2CCN(Cc3ccccc3)CC2)c1 the inhibition was -21.6%. Cc1cc(-c2csc(N)n2)c(C)n1-c1ccccc1 showed an inhibition of 34.4%. S=C(NCc1ccc(Cl)cc1)NC1CCCCC1 showed an inhibition of -6.42%. Compound O=C1OC(/C=C/c2ccccc2)=NC/1=C/c1ccco1 has an inhibition of -7.2%. CCOC(=O)CSc1nnc(-c2ccco2)n1C showed an inhibition of -1.54%. For COc1ccc(C2CC(c3ccccc3)=NN2C(=O)CSc2nccc(=O)[nH]2)cc1 (centres undefined), the inhibition was 50.8% (active). Work on O=C(O)/C=C/C(=O)Nc1ccc(F)cc1F yielded an inhibition of -11.9%. Work on COc1cccc(OC)c1C(=O)Nc1c(C(=O)N2CCN(c3ccccn3)CC2)oc2ccccc12 yielded an inhibition of 3.52%. With Cc1cnc(CN(C)C(=O)C2CCC(=O)N(CCc3cccc(F)c3)C2)[nH]1 (centres undefined) the inhibition was -1.92%. Compound COc1cccc(NC(=O)Cn2c3ccc(F)cc3c3nc4n(c(=O)c32)CCS4)c1 has an inhibition of -1.58%. Compound O=C(O)Cn1c(Cc2ccccc2)nc2ccccc21 has an inhibition of -5.35%.
